From PubChem BioAssay (NCATS)
Results filed as inconclusive are left out. Unmarked numbers belong to inactive results. The call rests on the fitted dose curve; in most records, active means well fitted cell-killing curve with a large enough effect; inconclusive means small, poorly fitted or top-dose-only effect; inactive means no such curve, though single readings can be large or run the other way.

Assay: qHTS of pediatric cancer cell lines to identify multiple opportunities for drug repurposing: Primary screen for OHS-50 cells (AID 1347103); further: nearly all actives have a fitted effect of over 40% in size
Conditions: OHS-50 osteosarcoma viability, CellTiter-Glo luminescence, 48 h; series mostly up to 57.3 µM; activity change, negative = cytotoxic: at the top concentration
Description: Drug repurposing or repositioning has been offered as a strategy for drug development in oncology programs. This approach has special potential for childhood cancers and other rare or orphan diseases, where the expected return on new drug development has been a disincentive to pharmaceuticals.
In this project we exploit the poly-pharmacology of drugs to discover new indications via phenotypic screening of a panel of 19 well-characterized cell lines derived from solid tumors seen in children and adolescents. The goal is to identify approved drugs with previously unrecognized anticancer properties that has the potential to reveal new mechanisms and biological processes involved in carcinogenesis or drug resistance. We employed a titration-based paradigm (quantitative high-throughput screening or qHTS), where all compounds were tested at multiple concentrations for their effect on cell viability. Concentration-response curves (CRCs) were derived directly from the primary screen, and both potency and efficacy values were used to identify compounds with robust bioactivity profiles. We screened the NIH Chemical Genomics Center (NCGC) Pharmaceutical Collection (NPC) and Mechanism Interrogation Plate (MIPE) small molecule collections of approved and investigational compounds against these cell lines; and measured metabolically active cells after 48 hours of compound treatment as a proxy for cell viability.
Assay Submitter: Nathalia J. Martinez, National Center for Advancing Translational Sciences, National Institutes of Health, Rockville, MD, USA; email: natalia.martinez@nih.gov
[1] Shen, M et al. Quantitative high-throughput phenotypic screening of pediatric cancer cell lines identifies multiple opportunities for drug repurposing. Oncotarget 2017 Dec 19;9(4):4758-4772. PMID 29435139.
The cells were obtained from University of North Carolina (UNC), Pediatric Preclinical Testing Program (PPT), and Coriell Institute (CI).
qHTS cell viability assay:
Cells were assayed in growth media at a density of 500-1,000 cells/well. Five microliters of cells were dispensed into 1,536-well, white, solid-bottom, TC-treated plates (Greiner Bio One) using a multidrop dispenser and incubated at 37 degrees C, 5% CO2, under a humidified atmosphere for 5 hours. Twenty-three nanoliters of compounds and controls (neutral control DMSO or positive control bortezomib at final concentration of 2.3 µM) were subsequently transferred by Kalypsys pintool. For primary screens, the MIPE collection was tested at 11-point dilutions (final concentrations range from 0.78 nM to 46 µM) and the NPC collection at 8-point dilutions (final concentrations range from 0.59 nM to 46 µM). Compounds tested in follow-up screens were assayed at 11-point dilutions. Cells were incubated for 48 hours, followed by addition of 3 µL of CellTiter-Glo (Promega). After a 15 min incubation at room temperature, samples were analyzed for luminescence intensity using a ViewLux High-throughput CCD imager equipped with clear filters.

**Q.** For `COC(=O)c1ccc(O)cc1`, which “activity change, negative = cytotoxic” value is on record?
**A.** Its value is -5.04%.

**Q.** With `O=C(/C=C/c1ccc(O)c(O)c1)O[C@@H]1C[C@@](OC(=O)/C=C/c2ccc(O)c(O)c2)(C(=O)O)C[C@@H](O)[C@@H]1O` as the compound, how does the “activity change, negative = cytotoxic” value read?
**A.** Its value is -6.68%.

**Q.** Which “activity change, negative = cytotoxic” value does the source give for `COc1ccc(-c2cc(=O)c3c(O)cc(O[C@@H]4O[C@H](CO[C@@H]5O[C@@H](C)[C@H](O)[C@@H](O)[C@H]5O)[C@@H](O)[C@H](O)[C@H]4O)cc3o2)cc1O` here?
**A.** The value was 22.2%.

**Q.** With `OCc1ccc(Cl)cc1Cl` as the compound, how does the “activity change, negative = cytotoxic” value read?
**A.** Its value is 3.77%.

**Q.** Which “activity change, negative = cytotoxic” value does the source give for `CC1(C)[C@@H](OC(=O)CCC(=O)O)CC[C@]2(C)[C@H]3C(=O)C=C4[C@@H]5C[C@@](C)(C(=O)O)CC[C@]5(C)CC[C@@]4(C)[C@]3(C)CC[C@@H]12` here?
**A.** Its value is 9.04%.

**Q.** Which “activity change, negative = cytotoxic” value does the source give for `COC(=O)c1ccccc1C(=O)c1ccc(OCCN2CCCCC2)cc1` here?
**A.** Its value is -14.3%.

**Q.** For `CN1CCN(C(=O)C2CCCCC2)CC1`, which “activity change, negative = cytotoxic” value is on record?
**A.** Its value is 8.11%.

**Q.** For `O=C(O)c1ccccc1C(=O)Nc1ccc(S(=O)(=O)Nc2nccs2)cc1`, which “activity change, negative = cytotoxic” value is on record?
**A.** Its value is -11%.

**Q.** Which “activity change, negative = cytotoxic” value does the source give for `CCCCCC(N)=O` here?
**A.** The value was 11.4%.

**Q.** Which “activity change, negative = cytotoxic” value does the source give for `CCOC(N)=O` here?
**A.** The value was 8.47%.

**Q.** Which “activity change, negative = cytotoxic” value does the source give for `NS(=O)(=O)c1ccc(NC(=O)CCC(=O)O)cc1` here?
**A.** The value was -1.9%.

**Q.** For `CC(=O)Nc1ccccc1`, which “activity change, negative = cytotoxic” value is on record?
**A.** The value was 4.94%.

**Q.** With `Cc1ncc(CO)c(CN)c1O` as the compound, how does the “activity change, negative = cytotoxic” value read?
**A.** The value was 2.12%.

**Q.** With `Nc1ccncc1N` as the compound, how does the “activity change, negative = cytotoxic” value read?
**A.** Its value is -8.81%.

**Q.** With `CC1(C)S[C@@H]2[C@H](N=CN3CCCCCC3)C(=O)N2[C@H]1C(=O)O` as the compound, how does the “activity change, negative = cytotoxic” value read?
**A.** The value was -7.98%.

**Q.** Which “activity change, negative = cytotoxic” value does the source give for `O=C(OOC(=O)c1ccccc1)c1ccccc1` here?
**A.** The value was 9.48%.

**Q.** For `CC(=O)N1C[C@H](O)C[C@H]1C(=O)O`, which “activity change, negative = cytotoxic” value is on record?
**A.** The value was 7.19%.

**Q.** Which “activity change, negative = cytotoxic” value does the source give for `CCCCCCCCCCCCCCCCN` here?
**A.** Its value is -5.3%.

**Q.** Which “activity change, negative = cytotoxic” value does the source give for `CN[C@@H]1[C@H](O)[C@H](NC)[C@H]2O[C@@]3(O)C(=O)C[C@@H](C)O[C@H]3O[C@@H]2[C@H]1O` here?
**A.** Its value is 114%.

**Q.** For `CN1C(C)(C)CCCC1(C)C`, which “activity change, negative = cytotoxic” value is on record?
**A.** The value was -3.44%.

**Q.** With `COc1ccccc1OCC(O)CO` (stereo not given) as the compound, how does the “activity change, negative = cytotoxic” value read?
**A.** Its value is 9.65%.

**Q.** For `CC(=O)OCC(=O)[C@@]1(O)CC[C@H]2[C@@H]3CCC4=CC(=O)C=C[C@]4(C)[C@@]3(F)[C@@H](O)C[C@@]21C`, which “activity change, negative = cytotoxic” value is on record?
**A.** The value was -12.5%.

**Q.** For `CCN(CC)CCc1nc(-c2ccccc2)no1`, which “activity change, negative = cytotoxic” value is on record?
**A.** The value was 20.7%.

**Q.** Which “activity change, negative = cytotoxic” value does the source give for `C[n+]1ccccc1/C=N/O` here?
**A.** The value was 8.26%.

**Q.** With `O=C(O)Cn1c(C(=O)Nc2nc(-c3ccccc3Cl)cs2)cc2ccccc21` as the compound, how does the “activity change, negative = cytotoxic” value read?
**A.** The value was 2.79%.

**Q.** With `O[C@@H]1CO[C@H]2[C@@H]1OC[C@@H]2O` as the compound, how does the “activity change, negative = cytotoxic” value read?
**A.** Its value is -6.83%.

**Q.** With `COC(=O)N/N=C/c1c[n+]([O-])c2ccccc2[n+]1[O-]` as the compound, how does the “activity change, negative = cytotoxic” value read?
**A.** The value was 15.9%.

**Q.** Which “activity change, negative = cytotoxic” value does the source give for `Cc1cc(C)c(NC(=O)CN(CC(=O)O)CC(=O)O)c(C)c1Br` here?
**A.** The value was 11.6%.

**Q.** Which “activity change, negative = cytotoxic” value does the source give for `Cc1ccsc1/C=C/C1=NCCCN1C` here?
**A.** Its value is -10.7%.

**Q.** For `O=C1c2ccccc2C(=O)C1c1ccc(Br)cc1`, which “activity change, negative = cytotoxic” value is on record?
**A.** The value was 51.8%.

**Q.** Which “activity change, negative = cytotoxic” value does the source give for `CN[C@@H]1[C@@H](O)[C@@H](O[C@@H]2[C@H](O)[C@H](O[C@H]3OC(CN)=CC[C@H]3N)[C@@H](N)C[C@H]2N)OCC1(C)O` (stereo not given in full) here?
**A.** Its value is 8.18%.

**Q.** Which “activity change, negative = cytotoxic” value does the source give for `CC[N+](C)(CC)CCOC(=O)C1c2ccccc2Oc2ccccc21` here?
**A.** The value was 7.42%.

**Q.** For `O=C1CC[C@@H](C(=O)O)N1`, which “activity change, negative = cytotoxic” value is on record?
**A.** The value was -8.96%.

**Q.** Which activity change, negative = cytotoxic does the source give for `N[C@@H](Cc1ccc(O)cc1)C(=O)O` here?
**A.** The activity change, negative = cytotoxic was 9.85% [at 11.5 µM].

**Q.** Which “activity change, negative = cytotoxic” value does the source give for `O=C(O)CCC(=O)O` here?
**A.** The value was 3.07%.

**Q.** For `Cc1ccc(S(=O)(=O)NC(=O)NC2CCCCCCC2)cc1`, which “activity change, negative = cytotoxic” value is on record?
**A.** The value was 22.1%.

**Q.** With `CCCOC(=O)c1ccc(N)cc1` as the compound, how does the “activity change, negative = cytotoxic” value read?
**A.** Its value is -7.16%.

**Q.** For `CC(=O)Nc1ccc(C(=O)O)cc1`, which “activity change, negative = cytotoxic” value is on record?
**A.** Its value is 11.5%.

**Q.** With `O=C(O)C(S)C(S)C(=O)O` (stereo not given) as the compound, how does the “activity change, negative = cytotoxic” value read?
**A.** Its value is 22.5%.

**Q.** Which “activity change, negative = cytotoxic” value does the source give for `CC(C)c1cc2c(cc1S(=O)(=O)O)[C@@]1(C)CCC[C@@](C)(C(=O)O)[C@@H]1CC2` here?
**A.** The value was 8.51%.
